Compounds with a hit are over-represented: about 2.6% of the library has one in this group of screens.
IDE cell activ: human IDE activators in live cells, primary screen, fluorescence polarization, HEK cells, FAbeta-B substrate | Insulin-degrading enzyme (Homo sapiens), P14735 | FAbeta-B cleavage; 0% vehicle, 100% cell-free pure enzyme wells | activation, % at 5.96 µM | 340,000 tested, 0.073% active;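 active = activation above the mean of all tested compounds plus 3 SD, set per screening campaign, cut at about 17% in these data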
Target sequence (P14735 whole entry, looked up): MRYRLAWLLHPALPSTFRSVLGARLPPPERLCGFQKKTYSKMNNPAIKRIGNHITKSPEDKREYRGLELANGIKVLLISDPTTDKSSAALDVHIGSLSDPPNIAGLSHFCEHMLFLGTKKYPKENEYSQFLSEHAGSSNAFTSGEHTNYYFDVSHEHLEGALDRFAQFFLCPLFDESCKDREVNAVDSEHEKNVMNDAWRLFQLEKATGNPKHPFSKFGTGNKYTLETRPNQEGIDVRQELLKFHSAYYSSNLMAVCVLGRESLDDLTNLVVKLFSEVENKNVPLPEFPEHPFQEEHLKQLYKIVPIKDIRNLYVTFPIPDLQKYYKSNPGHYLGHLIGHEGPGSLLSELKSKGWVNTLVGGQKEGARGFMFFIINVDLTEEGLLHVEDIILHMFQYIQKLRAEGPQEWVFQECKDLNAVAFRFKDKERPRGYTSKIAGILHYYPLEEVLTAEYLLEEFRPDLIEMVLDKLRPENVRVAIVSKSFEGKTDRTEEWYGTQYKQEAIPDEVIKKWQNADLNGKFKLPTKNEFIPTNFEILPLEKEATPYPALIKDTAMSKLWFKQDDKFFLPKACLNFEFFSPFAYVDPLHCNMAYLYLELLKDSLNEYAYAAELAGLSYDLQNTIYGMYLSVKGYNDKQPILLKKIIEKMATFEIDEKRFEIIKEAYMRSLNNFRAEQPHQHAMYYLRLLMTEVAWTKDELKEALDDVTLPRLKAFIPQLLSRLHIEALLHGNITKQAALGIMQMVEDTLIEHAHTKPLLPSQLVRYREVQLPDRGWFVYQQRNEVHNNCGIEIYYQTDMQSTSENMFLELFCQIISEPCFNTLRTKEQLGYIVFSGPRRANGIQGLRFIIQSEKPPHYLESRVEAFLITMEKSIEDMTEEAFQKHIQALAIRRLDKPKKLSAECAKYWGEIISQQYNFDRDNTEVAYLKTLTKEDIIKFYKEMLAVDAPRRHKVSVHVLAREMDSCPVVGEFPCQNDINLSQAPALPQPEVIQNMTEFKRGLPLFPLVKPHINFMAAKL
CRFR2-BP antag: antagonists of CRF-BP/CRF-R2 complex, primary screen, cell-based, HEK293, calcium dye fluorescence, uHTS; AID 588475, 2011; 350,000 tested, 0.59% active; CRF-induced calcium fluorescence; inhibition, % at 11.8 µM;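 active = inhibition of the ligand-induced calcium signal above about 50% at the single tested concentration, limit read from the data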
Myeloid diff 2: induction of myeloid progenitor differentiation, primary screen, cell-based, flow cytometry, MLPCN library; ER-HoxA9 myeloid progenitors, lysozyme-GFP differentiation; calls only at 10 µM; 360,000 tested, 1% active;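 active = normalized GFP-positive differentiation at or above the plate's own cutoff, the solvent-only control mean plus 3 SD; inconclusive = no clear call, values can overlap the other calls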;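 note: cells exposed to compound for four days before flow analysis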
TPT1 inhibitor: Candida albicans TPT1 enzyme inhibitors, primary screen, biochemical, fluorescence polarization; inhibition, % at 5 µM; AID 1962, 2009; tRNA 2'-phosphotransferase TPT1 (Candida albicans SC5314); recombinant caTPT1, FP RNA substrate dephosphorylation; 300,000 tested, 0.81% active;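 active = inhibition above the mean of all tested compounds plus 3 SD, set per screening campaign, cut at about 24% in these data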;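 note: plate controls were DMSO alone for no effect and ferristatin control at 100 nM for full effect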
CRFBP-R2 agonist: agonists of CRF-BP/CRF-R2 complex, primary screen, cell-based, HEK293, calcium dye fluorescence, uHTS; 350,000 tested, 0.46% active; calcium dye fluorescence (FLIPR); percent of saturating CRF peptide response; AID 588473, 2011; activation, % at 13.2 µM; CRF-binding protein / CRF receptor 2 complex (human);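 active = activation of at least 50%, plus an integration ratio under a set limit after plate pattern correction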;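 note: plate controls were neutral control wells without compound for no effect and CRF at EC100 for full effect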
IDE cell inh: human IDE inhibitors in live cells, primary screen, fluorescence polarization, HEK cells, FAbetaB substrate | Insulin-degrading enzyme (Homo sapiens), P14735 | FAbetaB cleavage | inhibition, % at 5.59 µM | 320,000 tested, 0.41% active;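 active = percent inhibition above the average of all tested compounds plus 3 SD, set per screening campaign, cut at about 16% in these data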;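 note: IDE supplied by intact live HEK cells; FP after avidin binding of uncleaved biotin substrate so inhibition keeps polarization high; 0% = DMSO wells and 100% = 60 µM reference IDE inhibitor Ii1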
* hit, by the source's call; i = inactive; ? = inconclusive; · = no result shown; + = active, no number.

SMILES	IDE cell activ	CRFR2-BP antag	Myeloid diff 2	TPT1 inhibitor	CRFBP-R2 agonist	IDE cell inh
O=C(NCc1cc(C(F)(F)F)ccc1Cl)c1cccc2c1C(=O)c1ccc(N3CCC(Cc4ccccc4)CC3)cc1S2(=O)=O	1	-27	+	·	73*	9
CCN1CCN(c2cc(C)c3cc(NC(=S)N4CCN(c5ccccc5)CC4)ccc3n2)CC1	20*	-4	?	0	0	-6
Cc1cc(C)cc(OCC(=O)Nc2ccc3c(c2)C(=O)c2ccccc2C3=O)c1	0	-28	i	-1	4	0
O=C(Nc1ccc(-n2cnnn2)cc1)c1cn2ccccc2n1	-6	-64	i	1	104*	-1
C=CCN1C(=O)/C(=C2/Sc3ccccc3N2CC)SC1=S	-1	-10	i	5	11	-3
Cc1cc(/C=N/n2cnnc2)c(C)n1-c1ccc(Cl)cc1	4	3	i	-1	-2	-2
O=C(NCCc1csc(-c2ccccc2)n1)c1c(F)cccc1Cl	-1	88*	i	-2	-1	-6
COc1ccc(NC(=O)CSc2nnnn2C2CC2)cc1S(=O)(=O)N1CCOCC1	3	0	i	·	0	-1
CN1C(C(=O)Nc2ccccn2)=C(O)c2sccc2S1(=O)=O	8	12	+	-5	-1	2
O=C(Nc1ccc(F)cc1)c1nc(S(=O)(=O)Cc2ccccc2)ncc1Cl	4	56*	?	-3	-1	0
Cc1ccc(OCC(=O)NNC(=S)NC(=O)C(C)(C)C)c(Br)c1	8	-19	i	-2	84*	-1
O=C1NCCCN1C1OC(CO)C(O)C1O (centres undefined)	·	14	i	·	-2	·
COc1ccc(Cn2c(=O)[nH]c3cc(OC)c(OC)cc3c2=O)cc1	-1	-9	i	-3	0	-1
NS(=O)(=O)c1cccc(NC(=O)COC(=O)Cn2cc(C(F)(F)F)ccc2=O)c1	3	8	i	·	-1	-1
Cc1c(Cl)c([N+](=O)[O-])nn1CCCC(=O)Nc1cc(Oc2ccccc2)cc([N+](=O)[O-])c1	-1	59*	i	0	-1	1
CCOc1ccc(-n2c(SCc3ccc([N+](=O)[O-])cc3)nnc2-c2ccc(OC)cc2)cc1	2	53*	i	-1	-1	-2
CN(C(=O)CN1C(=O)/C(=C/c2ccccc2Cl)SC1=S)C1CCS(=O)(=O)C1 (centres undefined)	0	53*	i	1	6	0
Cc1ccccc1OCC(=O)Nc1ccccc1CO	1	3	i	-5	-3	5
CC(CNC(=O)c1ccc(NC2=NC3CS(=O)(=O)CC3S2)cc1)c1ccccc1 (centres undefined)	-8	-122	i	-2	50*	3
C[C@H]1CN([C@@H](C)CO)S(=O)(=O)c2ccc(Br)cc2O[C@H]1CN(C)C(=O)CN(C)C	·	·	i	·	·	·
CN1C(=O)c2cccc3c(Cl)ccc(c23)C1=O	0	-4	i	-5	-2	4
COc1cc(C=O)ccc1OCCOCCOc1ccc(Cl)cc1Cl	1	69*	i	-3	-2	-2
COC(C[C@H]1O[C@@H]1[C@H](O)COCc1ccccc1)OC	4	1	+	·	-1	-1
C=CCn1c(-c2ccc(OC)cc2)nc2ccccc21	1	-180	i	0	154*	2
Nc1nc2ccccc2[nH]1	3	-29	i	·	3	·
SMILES	IDE cell activ	CRFR2-BP antag	Myeloid diff 2	TPT1 inhibitor	CRFBP-R2 agonist	IDE cell inh
O=C(Nc1cccc(O)c1)c1cccc(NC(=O)c2cccs2)c1	-1	-4	i	-5	1	5
CCOCCCN(CC(=O)NC1CCCC1)C(=O)C(=O)Nc1ccc2c(c1)OCCO2	4	97*	i	2	0	1
COc1cc(C=C2C(=O)c3ccccc3C2=O)cc(OC)c1	3	-7	+	-3	0	4
COC(=O)/C=C1/S/C(=N/NC(=O)c2ccc(Cl)cc2Cl)NC1=O	·	51*	i	-4	-2	-1
O=C(O)c1ccc(/C=N/Nc2cccc(C(F)(F)F)c2)cc1	3	76*	i	2	0	-1
O=C1NCCCC1C(=O)Nc1ccccc1C(F)(F)F (centres undefined)	6	-5	i	-3	0	4
N#CC1=C(N)SC(N)=C(C#N)C1CCc1ccccc1	-2	-41	+	119*	103*	2
O=c1[nH][nH]c2c1[C@H](C1CCCC1)O[C@H](CCc1ccccc1)C2	·	·	i	·	·	·
COC(=O)c1sc(NC(=S)NC(=O)c2cccc(C)c2)nc1C	1	17	i	-1	65*	-8
COc1ccc(S(=O)(=O)N2CCN(Cc3cccc(OC)c3)CC2)cc1	4	14	i	-2	-1	0
Cc1cc2c(=Cc3ccc(N(C)C)cc3)c3ccccc3n2[n+]1C	-2	108*	·	·	-1	·
CN(c1ccccc1C(=O)Nc1cccc([N+](=O)[O-])c1)S(C)(=O)=O	-5	21	i	-2	-1	8
O=C(Nc1cc(S(=O)(=O)N2CCCCC2)ccc1Cl)c1ccc(F)cc1	4	9	i	·	0	-2
COc1ccc(NC(=O)c2ccc(-c3ccccc3)cc2)cc1NS(=O)(=O)c1ccc(F)cc1	-23	4	i	0	2	21*
CC(=O)Nc1ccc(NC(=O)c2cc(S(=O)(=O)N3CCCCC3)ccc2N2CCOCC2)cc1	3	-10	i	·	-1	·
O=C(CCNC(=O)N1CC(=O)Nc2ccccc21)NCc1ccccc1	·	13	i	·	-1	·
Nc1c(C(=O)O)sc2nc(-c3ccccc3)cc(-c3ccccc3)c12	10	-9	i	22	9	7
O=C(CSc1nc2ccccc2c(=O)[nH]1)c1cccs1	1	19	i	-2	0	-1
COC(=O)/C=C1/S/C(=N/NC(=O)c2ccccc2OC)NC1=O	3	13	+	4	0	2

Screening data: PubChem, several laboratories
